Laboratory results reported in ChEMBL document CHEMBL3988442, “University of Dundee, Small-Polar-MMV Screening Library” (2021).
The campaign covered roughly 48,000 compounds. About 13,000 (27%) showed an effect of 50% or more. Some of the results follow.

Test system: Wolbachia pipientis
Assay: Anti-Wolbachia Cell-Based Screen
Format: functional
Set-up: scale not given: in the data most compounds retested in dose-response had high values
Details: 5 µM

Compound | Percent Effect [%]
CCOCC1COCCC12CCN(C(=O)CC1=CCCCC1)CC2 (centres undefined) | -10.97
CN1CCN(CCc2ncnn2-c2ccc3c(c2)OCO3)CC1 | -0.8313
Cc1ccc(S(=O)(=O)N2CCOCC2C#N)cc1Br (centres undefined) | -3.449
COc1cccc(C2CCCN2C(=O)c2ccc(=O)n(C)c2)c1 (centres undefined) | 0.747
Cc1c[nH]c(CN2CCCn3nc(CNS(C)(=O)=O)cc3C2)n1 | -1.605
Fc1cccc(-c2nc(CN3CCn4c(nnc4C4CC4)C3)co2)c1 | 2.763
Cc1ccc(CNC2CC3(CCN(CCO)CC3)c3ccccc32)s1.O=C(O)C(F)(F)F.O=C(O)C(F)(F)F (centres undefined) | 107.2
Cc1cc(S(C)(=O)=O)c(C)c(S(=O)(=O)NC2CCCC2)c1 | 3.251
O=C(NCC1CCCO1)Nc1nnc(C(F)(F)F)s1 (centres undefined) | 131.1
Cc1nc(CN2CCN(C(=O)c3sccc3C3CC3)CC2)oc1C | 120.2
CCn1ncc2c1NC(=O)C(C#N)C21CCCC1 (centres undefined) | 21.97
Cc1cc(C)n(CC(C)NCc2cnc3c(C)cccn23)n1 (centres undefined) | -11.8
Nc1nc(N2CCCCCC2)ncc1C(=O)NCc1ccc(F)c(Cl)c1 | 114.6
Cc1noc([C@@H]2C[C@H]3OCC[C@H]3N(S(=O)(=O)c3ccccc3)C2)n1 | 116
COCCNC(=O)NC1(c2ccccc2F)CC1 | 110
O=C(N[C@@H]1CN(c2ncccn2)C[C@@H]2CCCO[C@@H]21)c1ccnnc1.O=C(O)C(F)(F)F | -7.292
CCn1[nH]c(C)c2c(C(F)(F)F)cc(=O)nc1-2 | -15.52
CC(C)c1ccc(CS(=O)(=O)CC(=O)NCc2ccccc2F)cc1 | -59.22
CC(C)CN(Cc1ccc(O)c(C(=O)O)c1)Cc1ccccn1 | -5.995
c1cnnc(N2CCCC2CNCc2nc3ccccc3o2)c1 (centres undefined) | 8.977
Cc1cccc(-c2noc(CN3CCC(N4CCNC4=O)CC3)n2)c1 | 0.5199
Cc1ccccc1C1(C(=O)NCCN2CCCC2)CCOCC1 | 3.645

Compound | Percent Effect [%]
CCC[C@@H]1CN(C(=O)CCc2ccco2)C[C@H]1NS(C)(=O)=O | -2.62
O=C1NCCCCC1SCc1coc(-c2ccc(F)cc2)n1 (centres undefined) | -0.7587
CNC(=O)[C@@H](c1ccccc1)N1CCC[C@H]1C(=O)NCc1ccccn1.Cl.Cl | -0.04544
Cc1cccc2c1cnn2CCCNC(=O)CCCC(=O)O | -9.765
O=C(c1ncoc1-c1ccco1)N(Cc1ccco1)CC1CCCO1 (centres undefined) | 1.49
Cc1cc(=O)n2nc(Oc3cccc(I)c3)sc2n1 | 98.58
Cn1cnc2c1CCN(Cc1cccc(OCC(N)=O)c1)C2 | -0.9151
Cc1nc(NC2CCCC2)cc(C2CCN2C(=O)c2ccccc2)n1 (centres undefined) | 4.339
COc1ccc(CC(=O)N(C)c2cccnc2N(C)C)c(Cl)c1 | 3.868
O=C1C(NCc2nnc3n2CCCC3)CCN1CC(F)(F)F (centres undefined) | -0.8085
Cc1cc(Cc2ccccc2)cc(C2CCCNC2)n1 (centres undefined) | 107.8
Nc1nc(N)c2c(n1)OC1(CCN(C(=O)CC3CCCNC3)CC1)C2 (centres undefined) | 130
CN1CCOCC12CCN(Cc1ccoc1)CC2.O=C(O)C(F)(F)F.O=C(O)C(F)(F)F | 109
CS(=O)(=O)NCC1CCCCN1C(=O)c1ccc(Br)s1 (centres undefined) | -1.817
N#Cc1cn(C2CC2)c(=O)n(CC(O)c2ccccc2F)c1=O (centres undefined) | -13.9
CC(C)c1nc(C2CCCN2CCNS(C)(=O)=O)no1 (centres undefined) | 98.61
CC(C)(NCC(=O)NCC(F)(F)F)c1ccc2c(c1)OCCO2 | 5.568
Cc1ccsc1CN1CCn2c(COc3cccnc3)cnc2C1C.O=C(O)C(F)(F)F.O=C(O)C(F)(F)F (centres undefined) | 105.4
CCc1nc(CN2CCCN(C(=O)COC(C)C)CC2)cs1 | 23.5
CC(C)OCCCNC(=O)CS(=O)(=O)Cc1ccc(C(C)C)cc1 | 60.49
Cc1cc(C)nc(NC2CCOC3(CCCC3)C2)n1 (centres undefined) | -13.03
CCc1nc(NC(=O)NCCc2cccc(C)n2)nn1C | -4.482

Compound | Percent Effect [%]
Cc1ncccc1CNc1ccc(OCCO)nc1 | -18.76
CN(C)c1cc(C(=O)NC2(c3cccc(F)c3)CCOCC2)ccn1 | -10.5
CC(C)CN1CCO[C@H]2CCN(c3cnccn3)CC[C@@H]21.O=C(O)C(F)(F)F | 107
O=C(O)C(c1ccc(O)cc1)N1CCC(N2CCSCC2)CC1 (centres undefined) | 107.3
CCN(CC)S(=O)(=O)CCNc1nnc(C(C)C)s1 | 4.911
Cc1csc(-c2ccc(NC(=O)N3CCOCC3)cc2)n1 | 9.555
COc1ccc(OC)c(CCNC(=O)NC(C)Cn2ccnc2)c1 (centres undefined) | -5.904
CN(C)C(=O)C1CN(c2ncccn2)CCN1C (centres undefined) | 84.43
O=C(NCc1nnc2n1CCCCC2)N(Cc1ccccn1)C1CC1 | -22.11
Cc1n[nH]c(C)c1CCC(=O)NC1CCCN(c2ccccc2F)C1 (centres undefined) | -4.293
Cc1nn(C)c(Cl)c1C1CCCN1CC(=O)NCc1ccccn1 (centres undefined) | -3.313
Cc1nc(CN2CCCC2Cn2cncn2)nc2ccccc12 (centres undefined) | 12.85
Clc1cc(NCc2ncc[nH]2)nc2[nH]ccc12 | 61.99
CCCn1[nH]cc/c1=N\C(=O)CN1CCn2c(nnc2C2CC2)C1 | -10.08
CN(Cc1nc(N)c2ccccc2n1)C1CCCN(c2cccnn2)C1 (centres undefined) | 10.49
OCC1(O)CCCN(Cc2nnc(-c3ccccc3)o2)CC1 (centres undefined) | 97.17
Cc1cc(C(=O)N[C@H](C)c2onc(-c3cccnc3)c2C(=O)O)c(C)o1.Cl | -10.14
CC(C)c1nn2c(-c3cnn(C)c3)nnc2s1 | 112.2
CC(C(=O)NCc1ccc(N2CCCCCC2)nc1)n1cncn1 (centres undefined) | 118.8
COc1ccccc1NC(=O)CC(C)NCc1scnc1C (centres undefined) | -14.83
Cc1ccc(N(C)S(=O)(=O)c2cc(C(=O)O)cs2)c(C)c1 | 115
Cc1ccc(-c2c(C(=O)NC3CCN(C)CC3)csc2C)cc1 | 4.532

Compound | Percent Effect [%]
COc1ccccc1CNC(C)c1ccc2[nH]c(=O)[nH]c2c1 (centres undefined) | 98.3
CCc1nnc(CN(C)c2nccc(CCC(F)(F)F)n2)o1 | -5.519
CCNC(=O)[C@@H]1C[C@H](N)CN1Cc1ccc(-c2cc[nH]n2)o1 | 2.507
COc1c(CNCc2ccc(N(C)C)nc2)c(C(C)C)nn1C | -3.12
c1cnn(CC2CCN(c3nc(C4CC4)nc4c3CCNCC4)CC2)c1 | 9.099
Cc1ccsc1C(Cc1ccccc1)NC(=O)CSCC(N)=O (centres undefined) | -6.461
CCCc1cc(C(=O)N2CCC3(CCCN(CCO)C3=O)C2)cs1 (centres undefined) | -0.6433
Cc1nc(C2CCNCC2)cc(N2CCOc3ccccc3C2)n1 | -3.992
Cn1cc(NC(=O)Cc2cccs2)c(=O)n(C)c1=O | -7.177
Brc1cccc(-c2noc(CN3CCOCC3)n2)c1 | 107.1
CC(C)Cn1cncc1CNC1CCCNC1 (centres undefined) | 2.5
CC(C)(CNc1ccc(S(=O)(=O)C(F)F)cc1)N1CCOCC1 | 2.444
COC(=O)N1CCC(Nc2cccc(F)c2C(C)=O)CC1 | 7.066
CNC(=O)[C@H]1C[C@@H]2CN(C(=O)c3ccccn3)C[C@@H]2N1S(C)(=O)=O.O=C(O)C(F)(F)F | 96.47
CCN(Cc1nccn1C)C(=O)c1ccc(NCc2ccccc2)nc1 | -22.31
CCc1nc2n(n1)CC(NCc1ccccc1OCC(=O)NC)CC2 (centres undefined) | 0.2163
COCCCN(C)C1CCCN(Cc2noc(C)n2)C1 (centres undefined) | -3.028
O=C(NC[C@]12COC[C@H]1CN(CC1CCOCC1)C2)c1ccco1.O=C(O)C(F)(F)F | 6.419
OC1(CN2CCCCC2)CCN(Cc2c[nH]c(CC3CCCC3)n2)C1 (centres undefined) | 5.378
OCc1ccc(CN2CCC(n3cc(C4CCCCC4)nn3)CC2)o1 | 0.3058
Cc1noc(C2CCCN2C(=O)C2CCC2)n1 (centres undefined) | 124.3
Cc1ccc(Oc2ncccc2CNC2CCSCC2)cn1 | -8.046

Compound | Percent Effect [%]
Cn1cc(C(=O)NC(Cn2cccn2)C(C)(C)C)cn1 (centres undefined) | 91.75
N[C@@H]1CC[C@H](C(=O)NCCn2cc(Cl)cn2)C1 | -5.887
Cc1ccc(C2CC(=O)NCc3nc(N)sc32)cc1C (centres undefined) | 0.1432
Cl.O=C(Nc1cccc(C(=O)OCC2CCCN2)c1)c1ccoc1 (centres undefined) | -16.18
O=C(NCCn1ccnc1)N1CCN(Cc2ccco2)CC1 | 103.9
Cc1c[nH]c(CN2CCCCC2CCn2ccnc2C)c(C)c1=O (centres undefined) | -47.12
N#Cc1ccnc(N2CCC(NCCN3CCOCC3)CC2)c1 | -1.692
CN1CCC(NCC2(O)CCCN(Cc3ccccc3F)C2=O)CC1 (centres undefined) | -22.31
Cn1cc(C(=O)CC2CCCN2C(=O)c2ccncc2F)cn1 (centres undefined) | 96.19
CCNC(=O)N1CCN(C(=O)c2cc(Cl)cc3cccnc23)CC1 | -12.31
O=C(NCC1(O)CCC1)c1c(O)cc(Cl)cc1Cl | 97.98
CC(NC(=O)NCc1cccnc1N(C)C)c1ccc(F)cc1 (centres undefined) | 97.94
Cc1cccc(N2CC[C@H]3[C@H](CO[C@@H]3CN(C)Cc3ccco3)C2)n1.O=C(O)C(F)(F)F.O=C(O)C(F)(F)F | 52.12
CCOC(C)c1noc(CN2CCN(c3nnc(C)s3)CC2)n1 (centres undefined) | -0.8403
O=C(CN1CCC2(CCCCC2)C1)NCC(F)(F)F | -17.09
COc1cc(C(C#N)NC(=O)CC2=CCCCC2)cc(OC)c1OC (centres undefined) | -9.8
COc1cccnc1NC(=O)COc1ccc(F)cc1F | 10.02
Cc1cccc(C(C(=O)NCCCc2ccncc2)N(C)C)c1 (centres undefined) | -9.46
CC(C)N(C)C(=O)CSCc1ccc(S(=O)(=O)N(C)C)o1 | -4.323
CCNC(=O)N[C@H]1C[C@@H](Cc2cc(CN3CCCCC3)on2)C1(C)C | 1.239
NC(=O)C1CN(c2ncnc3c2Cc2ccccc2OC3)CCO1 (centres undefined) | -2.361
